# Data as given in paper PMC11062922 (Nature Chemical Biology, 2023).
# Like-named read-outs stand apart in the source and are kept apart here.
# Legend:
# Parameters in all cases: species or system human, MV4-11 + K-562 + COLO205 + SK-N-BE2 + OVCAR-8
# ACVR1B = details: read-out: apparent Kd, n = 1
# ACVR2B = details: read-out: apparent Kd, n = 1
# CSNK1A1 = details: read-out: apparent Kd; compound concentrations:100 nM and 1000 nM (sheet 'Samples'); n = 1
# CSNK1D = details: read-out: apparent Kd, n = 1
# CSNK1E = details: read-out: apparent Kd, n = 1
# GAK = details: read-out: apparent Kd; compound concentrations:100 nM and 1000 nM (sheet 'Samples'); n = 1
# MAPKAPK2 = details: read-out: apparent Kd, n = 1
# PRKD2 = details: read-out: apparent Kd; compound concentrations:100 nM and 1000 nM (sheet 'Samples'); n = 1
# TGFBR1 = details: read-out: apparent Kd, n = 1
# TGFBR2 = details: read-out: apparent Kd, n = 1
# TNIK = details: read-out: apparent Kd; compound concentrations:100 nM and 1000 nM (sheet 'Samples'); n = 1
# CDC42 = details: read-out: apparent Kd; compound concentrations:100 nM and 1000 nM (sheet 'Samples'); n = 1
# NQO2 = details: read-out: apparent Kd; compound concentrations:100 nM and 1000 nM (sheet 'Samples'); n = 1
# BUB1 = details: read-out: apparent Kd; compound concentrations: 100 nM and 1000 nM (sheet 'Samples'), CATDS: 2.9368799543599802E-2; n = 1
# CIT = details: read-out: apparent Kd; compound concentrations: 100 nM and 1000 nM (sheet 'Samples'), CATDS: 3.19087660473499E-2; n = 1
# EPHA1 = details: read-out: apparent Kd; compound concentrations: 100 nM and 1000 nM (sheet 'Samples'), CATDS: 4.4029751359189198E-2; n = 1
# FLT3 = details: read-out: apparent Kd; compound concentrations: 100 nM and 1000 nM (sheet 'Samples'), CATDS: 4.1263088221053297E-2; n = 1
# FRK = details: read-out: apparent Kd; compound concentrations: 100 nM and 1000 nM (sheet 'Samples'), CATDS: 4.1342549308714401E-2; n = 1
# FYN = details: read-out: apparent Kd; compound concentrations: 100 nM and 1000 nM (sheet 'Samples'), CATDS: 3.5075113560986498E-2; n = 1
# MAPK14 = details: read-out: apparent Kd; compound concentrations: 100 nM and 1000 nM (sheet 'Samples'), CATDS: 3.4547137011971901E-2; n = 1
# NLK = details: read-out: apparent Kd; compound concentrations: 100 nM and 1000 nM (sheet 'Samples'), CATDS: 0.113621067973222; n = 1
# PKN3 = details: read-out: apparent Kd; compound concentrations: 100 nM and 1000 nM (sheet 'Samples'), CATDS: 8.07286972312308E-2; n = 1
# PTK6 = details: read-out: apparent Kd; compound concentrations: 100 nM and 1000 nM (sheet 'Samples'), CATDS: 4.3994171841747899E-2; n = 1
# RET = details: read-out: apparent Kd; compound concentrations: 100 nM and 1000 nM (sheet 'Samples'), CATDS: 0.126907733860845; n = 1
# RIPK2 = details: read-out: apparent Kd; compound concentrations: 100 nM and 1000 nM (sheet 'Samples'), CATDS: 0.22838556729877599; n = 1
# RIPK3 = details: read-out: apparent Kd; compound concentrations: 100 nM and 1000 nM (sheet 'Samples'), CATDS: 3.6654773493518103E-2; n = 1
# SIK3 = details: read-out: apparent Kd; compound concentrations: 100 nM and 1000 nM (sheet 'Samples'), CATDS: 2.9281323909689301E-2; n = 1
# SLK = details: read-out: apparent Kd, n = 1
# TESK2 = details: read-out: apparent Kd; compound concentrations: 100 nM and 1000 nM (sheet 'Samples'), CATDS: 3.8437234907131197E-2; n = 1
# MAP3K1 = details: read-out: apparent Kd; compound concentrations:100 nM and 1000 nM (sheet 'Samples'); n = 1
# STK10 = details: read-out: apparent Kd; compound concentrations:100 nM and 1000 nM (sheet 'Samples'); n = 1
# [1] = compound concentrations:100 nM and 1000 nM (sheet 'Samples')
smiles,measurement,setting,value
c1ccc(-c2n[nH]cc2-c2ccnc3ccccc23)nc1 [GW271431X],potency estimated from few doses,ACVR1B; [1],18.8 nM
same,potency estimated from few doses,ACVR2B; [1],555 nM
same,potency estimated from few doses,CSNK1A1,628 nM
same,potency estimated from few doses,CSNK1D; [1],398 nM
same,potency estimated from few doses,CSNK1E; [1],712 nM
same,potency estimated from few doses,GAK,465 nM
same,potency estimated from few doses,MAPKAPK2; [1],1680 nM
same,potency estimated from few doses,PRKD2,1430 nM
same,potency estimated from few doses,TGFBR1; [1],9.71 nM
same,potency estimated from few doses,TGFBR2; [1],113 nM
same,potency estimated from few doses,TNIK,1380 nM
CN(C(=O)c1ccc(-c2cc(-c3c[nH]nc3-c3ccccn3)ccn2)cc1)C1CCOCC1 [GW810083X],potency estimated from few doses,ACVR1B; [1],788 nM
same,potency estimated from few doses,CDC42,1840 nM
same,potency estimated from few doses,CSNK1A1,2390 nM
same,potency estimated from few doses,CSNK1D; [1],1940 nM
same,potency estimated from few doses,NQO2,1200 nM
same,potency estimated from few doses,TGFBR1; [1],198 nM
Nc1ncnc2c1ncn2-c1cccc(F)c1 [SKF-97560],potency estimated from few doses,"ACVR1B; compound concentrations: 100 nM and 1000 nM (sheet 'Samples'), CATDS: 5.4958812802740099E-2",352 nM
same,potency estimated from few doses,"ACVR2B; compound concentrations: 100 nM and 1000 nM (sheet 'Samples'), CATDS: 3.61499985403008E-2",987 nM
same,potency estimated from few doses,BUB1,2060 nM
same,potency estimated from few doses,CIT,1490 nM
same,potency estimated from few doses,"CSNK1D; compound concentrations: 100 nM and 1000 nM (sheet 'Samples'), CATDS: 4.1820376814662601E-2",661 nM
same,potency estimated from few doses,"CSNK1E; compound concentrations: 100 nM and 1000 nM (sheet 'Samples'), CATDS: 3.1298508243452101E-2",1600 nM
same,potency estimated from few doses,EPHA1,581 nM
same,potency estimated from few doses,FLT3,684 nM
same,potency estimated from few doses,FRK,681 nM
same,potency estimated from few doses,FYN,1080 nM
same,potency estimated from few doses,MAPK14,1140 nM
same,potency estimated from few doses,"MAPKAPK2; compound concentrations: 100 nM and 1000 nM (sheet 'Samples'), CATDS: 3.21088228610018E-2",1450 nM
same,potency estimated from few doses,NLK,94.9 nM
same,potency estimated from few doses,PKN3,168 nM
same,potency estimated from few doses,PTK6,582 nM
same,potency estimated from few doses,RET,80 nM
same,potency estimated from few doses,RIPK2,34.9 nM
same,potency estimated from few doses,RIPK3,948 nM
same,potency estimated from few doses,SIK3,2090 nM
same,potency estimated from few doses,"SLK; compound concentrations: 100 nM and 1000 nM (sheet 'Samples'), CATDS: 3.3087406541094599E-2",1310 nM
same,potency estimated from few doses,TESK2,828 nM
same,potency estimated from few doses,"TGFBR1; compound concentrations: 100 nM and 1000 nM (sheet 'Samples'), CATDS: 6.0050656716600502E-2",293 nM
same,potency estimated from few doses,"TGFBR2; compound concentrations: 100 nM and 1000 nM (sheet 'Samples'), CATDS: 8.5809969501024E-2",151 nM
C[C@@H](Oc1cc(-n2cnc3cc(-c4ccnc(N5CCN(C)CC5)c4)ccc32)sc1C(N)=O)c1ccccc1Cl [GSK641502A],potency estimated from few doses,ACVR2B; [1],732 nM
same,potency estimated from few doses,MAP3K1,603 nM
same,potency estimated from few doses,SLK; [1],1940 nM
same,potency estimated from few doses,STK10,1120 nM
O=C(c1ccc(-c2cc(-c3c[nH]nc3-c3ccccn3)ccn2)cc1)N1CCOCC1 [GW812171X],potency estimated from few doses,ACVR1B; [1],119 nM
same,potency estimated from few doses,TGFBR1; [1],67.6 nM
